NTMT1 inhibitor: inhibitors of human N-terminal methyltransferase NTMT1; Q9BV86; NTMT1 MTase-Glo SAH luminescence, purified enzyme; Potency, µM (top dose mostly 114 µM), for inactives: at the highest dose activity change, negative = inhibition, usual class: inhibitors; 2.5% of 59,000 active;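 also: plate controls were DMSO vehicle for no effect and no enzyme for full effect; nearly all actives have a fitted effect of over 65% in size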
Target sequence (Q9BV86 whole entry, looked up): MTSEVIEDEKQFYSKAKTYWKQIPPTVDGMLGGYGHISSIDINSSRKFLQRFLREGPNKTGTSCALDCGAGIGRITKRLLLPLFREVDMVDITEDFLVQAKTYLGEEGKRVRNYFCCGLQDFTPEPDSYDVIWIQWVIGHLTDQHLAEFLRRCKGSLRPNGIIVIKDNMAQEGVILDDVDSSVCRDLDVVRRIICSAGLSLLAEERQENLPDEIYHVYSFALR
GALC G270D up: raises human GALC G270D mutant activity in cells. 145M-Twi-hGALC-G270D cells (Twitcher mouse brain line with human GALC G270D), HMU-beta-Gal fluorescence, 48 h. Potency, µM (doses to about 57.5 µM), actives largely listed as activators. 0.1% of 45,000 active. AID 1159614; also: 0% is about no effect; nearly all actives have a fitted effect of over 65% in size
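Mutant human GALC (G270D), stably expressed in a Twitcher mouse brain cell line lacking endogenous GALC, is measured in live-treated cells via 6-hexadecanoylamino-4-methylumbelliferyl-β-galactoside hydrolysis (0.1 mM final, pH 5.2) with fluorescent detection.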
S16 viability: cytotoxicity in S16 Pmp22-F2sN Schwann cells. Potency, µM (titrated, usually from 57.5 µM), for inactives: at the highest dose activity change, negative = cytotoxicity, usual class: cytotoxic. 0.48% of 43,000 active. S16 Pmp22-F2sN Schwann cells viability, CellTiter-Glo, 24 h; also: % is scaled to controls: 0 for no effect and ±100 for the full control effect; nearly all actives have a fitted effect of over 65% in size
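S16 Schwann cells carrying the Pmp22-F2sN reporter, seeded in 1536-well format, were exposed to library compounds for 24 h at 37C. Viability was read as CellTiter-Glo luminescence after 15 min at room temperature.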
OvCa metastasis: ovarian cancer metastasis inhibition, 3D TME model | 0.1% of 46,000 active | Potency, µM (titrated, usually from 45.8 µM), inactives show at the highest dose activity change, negative = inhibition, actives largely listed as inhibitors | SKOV3ip1-GFP adhesion/invasion on 3D omental model, fluorescence;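 also: plate controls were DMSO wells for no effect and tomatine positive control wells for full effect; nearly all actives have a fitted effect of over 65% in size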
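qHTS, 4-pt dose (0.36-46 umol/L); SKOV3ip1-GFP, 1,200 cells/well, no FBS; primary omental fibroblast/mesothelial co-culture 48 h pre-grown; 2 h RT + 16 h 37 C; PBS wash, 4% PFA; GFP count 488/509 nm.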
mTORC1 inh: inhibitors of mTORC1 signaling in Tsc2-/- p53-/- MEF cells; Tsc2-/- p53-/- MEF, phospho-rpS6 immunofluorescence/PI, 24 h; Potency, µM (top dose mostly 38.3 µM), for the others: at the highest dose activity change, negative = inhibition, hits mostly inhibitors; 0.78% of 44,000 active; AID 493208;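 also: plate controls were DMSO for no effect and rapamycin for full effect; nearly all actives have a fitted effect of over 50% in size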
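Tsc2-/-, p53-/- mouse embryonic fibroblasts (empty-vector line) exposed to compound 24 hrs at 37 C, fixed, immunostained for phospho-rpS6 and counterstained with propidium iodide. Acumen laser scanning gives % positive cells from Alexa 488/PI ratio, thresholded using 7.5 nM rapamycin; PI count gives viability.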
PMP22 txn: PMP22 gene transcription modulation | S16 Pmp22-F2sN Schwann cells (luciferase reporters placed in the Pmp22 gene), FLuc/NLuc coincidence luminescence, 24 h | Potency, µM (highest dose often 57.5 µM), for the others: top-dose activity change, negative = inhibition, most hits filed as inhibitors | 2% of 43,000 active; active = clear falling dose curves in both reporters; inconclusive = both reporters move, but less clearly or upward; inactive = either reporter flat; the % is the NLuc reporter signal; also: % is scaled to controls: 0 for no effect and ±100 for the full control effect
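Schwann cells carrying the coincidence reporter were exposed to library compounds for 24 h at 37C, then lysed and read for FLuc and, after quenching, NLuc luminescence on a CCD imager.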
* = called active by the depositor; i = inactive; ? = inconclusive; · = no result given; ! = not active in a repeat; [ ] = dose if it differs, or a comment. Hits are enriched below; roughly 3.6% of the tested compounds scored in any of these assays. Unless noted, calls follow the shape of the dose curve; as a rule, active = well fitted curve in the direction sought with a large enough effect; inconclusive = small, poorly fitted or top-dose-only effect, or another doubt; inactive = no such curve, though single readings can be large; an effect the other way counts as inactive or inconclusive. Potency is read from the fitted curve at half-maximal effect.

SMILES | NTMT1 inhibitor | GALC G270D up | S16 viability | OvCa metastasis | mTORC1 inh | PMP22 txn
Cc1cc(C)c2sc(N3CCN(C(=O)C4CC4)CC3)nc2c1 | 79.4µM* | i | -19.8% | -9.8% | -5.1% | 5.7%
C[C@H](NC(=O)/C(C#N)=C/c1cccc(Br)n1)c1ccccc1 | 1.7% | · | · | · | · | ·
N=C(N)c1ccc2cc(OC(=O)c3ccc(N=C(N)N)cc3)ccc2c1 | 79.4µM*! | i | · | -1.9% | · | ·
CCCN1CCCc2cc(CN(CCCN3CCOCC3)C(=O)Nc3ccc(Cl)c(Cl)c3)ccc21 | 79.4µM* | i | -9.7% | i | -12.4% | -11.4%
Cc1cc(OCCCSc2nc(-c3ccc(C(C)(C)C)cc3)nc3cc(=O)[nH]n23)ccc1Cl | 50.1µM*! | i | 1.8% | i | -8.7% | ?
O=c1c(O)c(-c2ccc(O)cc2O)oc2cc(O)cc(O)c12 | 44.7µM*! | · | · | -9.2% | · | ·
CN(CC1COCCO1)S(=O)(=O)Nc1ccc2ccc3ncc(-c4cnn(C)c4)cc3c(=O)c2c1 (stereo not given) | -6.4%[57.5 µM] | · | · | · | · | ·
Cc1cc(=O)n2nc(N3CCC(C(=O)Nc4ccc(Br)c(C)c4)CC3)sc2n1 | -0.4% | i | 1.3% | i | -1.6% | 15µM*
Cc1cnc(-c2ccccc2C2COC2)nc1NCC1CCN(c2cccnc2)CC1 | -1.5% | · | · | · | · | ·
CCOc1ccccc1NC(=O)Cn1ccn(Cc2ccc(C)cc2)c(=O)c1=O | 89.1µM* | i | -13.7% | 9.0% | ? | -14.3%
CCCN1C(=O)C(Cc2nc3ccccc3c(=O)n2CC)c2cc(Br)ccc21 (stereo not given) | 3.7% | i | ? | i | 14.7µM* | ?
CCCCN1C(=O)C(O)(c2c(C)[nH]c3ccccc23)c2ccccc21 (stereo not given) | ? | i | ? | -8.4% | ? | 18.9µM*
O=C(C1CCCCC1)N1CC(=O)N2CCCc3ccccc3C2C1 (stereo not given) | ? | i | · | · | · | ·
COCCn1c(=N)c(C(=O)NCc2ccco2)cc2c(=O)n3cc(C)ccc3nc21 | -0.8% | i | 25.0% | i | ? | -24.4%
CNC(=O)CN1CCC(Oc2cc3c(Nc4cccc(Cl)c4F)ncnc3cc2OC)CC1 | 35.5µM* | · | · | -20.6% | · | ·
COCCn1c(SCC(=O)Nc2ccc(F)c(Cl)c2)nc2c(oc3ccccc32)c1=O | 79.4µM* | i | -24.5% | i | -1.6% | ?
COc1cc2c(cc1-c1c(C)noc1C)ncc1[nH]c(=O)n([C@H](C)c3ccccn3)c12 | ? | · | · | 54.2% | · | ·
COc1ccc(CCNC(=O)C(C)n2nc(C)c3sc4ccccc4c3c2=O)c(OC)c1 (stereo not given) | 7.3% | i | -0.3% | i | 2.93µM* | -9.6%
CCOC(=O)COc1ccc(F)cc1C(=O)c1ccn2nc(-c3ccc(C)cc3)cc2n1 | 10.8% | i | ? | i | 0.9% | -3.1%
COc1ccc(C2=Nn3c(nnc3-c3ccc(OC)cc3OC)SC2)cc1 | -0.2% | · | · | · | · | ·
CCCCCCCCCCCCCCCCC(C(=O)O)C(O)(CC(=O)O)C(=O)O (stereo not given) | 3.55µM* | i | · | · | · | ·
COc1cccc(NC(=O)N(Cc2c[nH]c3ccccc23)C2CCCCC2)c1 | -11.2% | i | 16.5% | 0.6% | -8.0% | -23.3%
CCC(C(=O)NCCc1ccc(OC)c(OC)c1OC)n1nc(C)c2sc3ccccc3c2c1=O (stereo not given) | 11.3% | i | ? | 0.0% | 1.1% | ?
Oc1ccc(CNc2ccccn2)c2cccnc12 | 9.2% | · | · | · | · | ·
C[C@@H]1C(=O)O[C@H]2CC34[C@H]5C[C@@H](C(C)(C)C)C36[C@H](OC(=O)[C@@H]6O)O[C@@]4(C(=O)O5)[C@]21O (stereo not given in full) | -7.5%[57.5 µM] | · | · | 8.3% | · | ·
SMILES | NTMT1 inhibitor | GALC G270D up | S16 viability | OvCa metastasis | mTORC1 inh | PMP22 txn
NC(N)=NN=C(/C=C/c1ccc([N+](=O)[O-])o1)/C=C/c1ccc([N+](=O)[O-])o1 | 39.8µM* | i | · | · | · | ·
S=C(Nc1ccccn1)c1ccccn1 | 8.91µM* | · | · | · | · | ·
O=C1Nc2ccc(C(=O)c3ccco3)cc2/C1=C/c1cc(Cl)c(O)c(Cl)c1 | 3.98µM* | · | · | · | · | ·
CC(C)(C)S(=O)(=O)c1ccc2nccc(Nc3n[nH]c4ccc(F)cc34)c2c1 | 0.8% | · | · | · | · | ·
CCN(c1ccccc1)c1nnc(NC(=O)Nc2cccc(C(F)(F)F)c2)s1 | 8.0% | i | -4.9% | i | 1.0% | -4.9%
Nc1nccc(Oc2ccc(NC(=O)c3c[nH]cc(-c4ccc(F)cc4)c3=O)cc2F)c1Cl | 4.9%[57.5 µM] | · | · | -14.3% | · | ·
COc1cc(NC(=O)c2cccc(F)c2)ccc1NC(=O)c1cc2ccccc2o1 | -1.5% | i | -0.4% | 1.1% | 16.5µM* | -10.6%
Cc1cc2c(s1)c1cnn(Cc3ccc(F)c(F)c3F)c(=O)c1n2C | -6.3%[57.5 µM] | · | · | · | · | ·
CC(=O)N1CCCc2cc(S(=O)(=O)N3CCCC(C(=O)N4CCN(c5ccccc5F)CC4)C3)ccc21 (stereo not given) | -1.9% | i | 10µM* | 2.1% | -15.0% | ?
O=C(NCCc1csc(-c2ccc(F)cc2)n1)c1cccc(F)c1 | -6.8% | i | 24.9% | -3.9% | -0.8% | ?
CCOC(=O)c1cc2c(=O)n3ccccc3nc2n(Cc2ccco2)c1=NC(=O)c1c(F)cccc1Cl | ? | i | ? | -16.0% | -20.8% | 15µM*
Cc1ccc(CNC(=O)Cn2cc(C(=O)c3ccc(F)cc3)c(=O)c3ccc(C)nc32)cc1 | 0.1% | i | -6.0% | 3.6% | 7.1% | ?
Cc1cn([C@@H]2O[C@H](CO)[C@@H](O)[C@H]2F)c(=O)[nH]c1=O | ? | i | · | 6.1% | · | ·
CC1(C)C[C@@H]2C[C@@](C)(CN2S(=O)(=O)c2ccc(C(=O)Nc3ccc(Cl)c(S(=O)(=O)N4CCOCC4)c3)cc2)C1 | 2.2% | · | · | · | · | ·
Cc1cccc(C)c1OCC(=O)Nc1c(C(=O)c2ccccc2)oc2ccccc12 | 10.9% | i | 5.9% | 10µM* | -9.0% | -21.8%

Assay outcomes as filed in PubChem BioAssay.
